# Bioassay records from PubChem BioAssay.
# Arbovirus inh = antivirals against arbovirus infection, primary screen, cell-based, full library, 10K replicate subset | 0.37% of 200,000 active | AID 1251, 2008 | inhibition, % at 10 µM | arbovirus infection cell-based antiviral screen; in the data active = inhibition above about 30%
# Autophagy HCS = autophagy modulators in MEF cells, primary screen, imaging, high-content, MEF GFP-LC3; calls only at 10 µM (by protocol); MEF GFP-LC3 puncta imaging; test concentration mostly 10 µM; 0.98% of 190,000 active; AID 463193, 2010;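 active = percentage of spot-positive cells more than 3 SD above its plate mean, without a fluorescence outlier flag or 80% toxicity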;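 note: spot-positive cell cutoff set from DMSO-treated cells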
# Redox H2O2 prof = compounds producing H2O2 with reducing agent – biochemical, NIH compound library profiling, artefact control for MLSCN library redox annotation, primary screen. DTT-dependent redox cycling H2O2, phenol red/HRP absorbance; 100% = 100 µM peroxide control, 0% = buffer. activation, % at 10 µM. 0.03% of 200,000 active;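 active = activation of at least 50% relative to the plate's high and low controls in the primary single-dose screen; inactive = activation below 50%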;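 note: compound incubated with DTT at 0.8 mM final as the reducing agent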
# NCF1 inh = p47phox/p22phox peptide binding inhibitors, primary screen, biochemical, uHTS, NADPH oxidase regulatory subunit. fluorescence polarization, 2 h. inhibition, % at 24.7 µM. 0.53% of 220,000 active. AID 1274, 2008;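 active = inhibition above about 30%, limit read from the data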;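 note: 0% = p47phox with labelled peptide and 100% = labelled peptide alone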
# Target sequence (P14598 whole entry, looked up): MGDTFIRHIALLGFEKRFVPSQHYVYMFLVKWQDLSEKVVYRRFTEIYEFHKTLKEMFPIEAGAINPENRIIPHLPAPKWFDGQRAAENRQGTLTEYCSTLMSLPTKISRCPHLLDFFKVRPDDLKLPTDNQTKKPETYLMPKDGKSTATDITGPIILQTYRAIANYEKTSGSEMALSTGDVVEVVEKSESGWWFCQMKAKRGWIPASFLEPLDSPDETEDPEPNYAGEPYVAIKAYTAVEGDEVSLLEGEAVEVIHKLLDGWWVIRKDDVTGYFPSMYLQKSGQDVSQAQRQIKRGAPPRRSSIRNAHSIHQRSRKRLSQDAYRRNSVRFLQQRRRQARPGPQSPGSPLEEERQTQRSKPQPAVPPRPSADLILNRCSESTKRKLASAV
# HMGR II inh = inhibitors of E. faecalis class II HMGR, primary screen, biochemical, Enterococcus faecalis | AID 1066, 2008 | purified E. faecalis HMGR, NADPH absorbance 340 nm kinetic | inhibition, % at 10 µM | 0.41% of 190,000 active | HMG-CoA reductase (Enterococcus faecalis, mvaE);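 active = inhibition above a set limit, the median over all tested compounds plus 3 SD, cut at about 9.5% in these data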;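 note: enzyme runs in reverse so mevalonate oxidation gives rising NADPH absorbance; 0% = complete reaction with DMSO and 100% = background rate lacking mevalonate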
# Ins promoter up = insulin promoter activators in MIN6 cells, imaging, high-content screening, mouse beta cells; MIN6 insulin promoter-GFP reporter; hits give high values; 0.3% of 190,000 active; AID 1625, 2009; z-score at 5 µM;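 active = z-score above 3 at 5 µM with at least 500 cells counted in the well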
# * marks the source's active call; other numbers are inactive results; i = inactive; ? = inconclusive; / = not tested or not shown; + = active, no number; ! = not confirmed by another sample. Compounds with a hit are over-represented: about 2.2% of the library has one in this group of screens.
SMILES,Arbovirus inh,Autophagy HCS,Redox H2O2 prof,NCF1 inh,HMGR II inh,Ins promoter up
O=C1CSC(=Nc2ccccc2)N1Cc1ccccc1,3.2,i,0.0,6.4,-3.7,-1.03
N#CCCN(CCN1CCCC1)S(=O)(=O)c1ccc(-c2ccc([N+](=O)[O-])cc2)cc1,-3.4,i,0.1,-0.9,-3.9,-0.24
Nc1ncnc(Nc2ccccc2Cl)n1,/,/,/,7.7,/,-0.08
CCCC(=O)Nc1cccc(NC(=O)c2ccc([N+](=O)[O-])cc2Cl)c1,45.1*,i,0.0,-1.2,-0.6,-0.12
COc1ccc(-c2c(C)oc3c(CN4CCN(C)CC4)c(O)ccc3c2=O)cc1,-0.4,+,-1.0,-20.2,-7.3,1.41
Cc1ccsc1/C=C/c1ccc2cccc(O)c2n1,-17.2,i,0.0,-10.8,-1.8,-0.26
O=C(Nc1ccccc1)Nc1ccc(C(=O)N2CCCC2)cc1,-11.5,i,0.7,-1.0,9.6*,0.52
Cc1cc(NC(=S)N(CCCN2CCN(C)CC2)Cc2ccco2)ccc1Cl,-12.5,+,-2.7,-3.9,-1.1,2.17
Cc1ccc(N=Cc2c(O)n(-c3ccc4c(c3)OCO4)c(=O)c3ccccc23)cc1,4.1,+,0.9,28.2,-5.8,/
Cc1ccc(Nc2nc(N)nc(CN3CCN(Cc4ccc5c(c4)OCO5)CC3)n2)cc1C,8.8,i,0.1,-0.9,-2.4,-1.53
Cc1[nH]ccc2c1[nH]c1cc(=O)ccc12,/,/,/,46.2*,/,-0.53
COc1ccc(C2C=C(c3cccs3)Nc3nc(CCCO)nn32)cc1 (centres undefined),-10.0,i,7.6,-6.7,-0.1,5.85*
Cc1ccc(NC(=O)CN2C(=O)NC3(CCCc4ccccc43)C2=O)cc1S(=O)(=O)N1CCOCC1 (centres undefined),0.0,i,-0.8,40.0*,-8.2,-0.27
O=C(O)c1cc(-c2ccccc2)n(-c2ccccc2C(=O)O)n1,6.8,i,-0.4,-15.0,9.6*,0.27
COc1ccc(/C=N/NC(=O)Nc2nonc2N)cc1,-6.5,i,1.4,-8.7,-6.3,/
O=C(COc1ccccc1)N1CCN=C1c1ccccc1,3.0,i,1.1,-3.7,-2.7,3.07*
CC12CN(C(=O)c3ccccc3Br)CC(C)(CN(C(=O)c3ccccc3Br)C1)C2=O,/,/,/,-2.5,/,-0.32
CC(=O)c1cc2c(cc1N/C(=N/S(=O)(=O)c1ccccc1)c1ccc(Cl)cc1)OCO2,-4.7,i,0.2,-0.6,13.4*,-0.32
O=C(CCCc1nc(-c2ccccc2Cl)no1)NC1CCCCC1,-3.2,+,-0.4,-12.1,0.0,-0.27
COc1ccccc1-c1nnc(NC(=O)c2ccc3c(c2)OCO3)s1,-18.0,+,-0.2,28.3,-3.2,0.14
CCN(C(=O)CSc1nc2ccccc2c(=O)n1-c1ccc(C)cc1)C1CCS(=O)(=O)C1 (centres undefined),-2.3,i,-0.7,1.0,-1.3,-1.34
CC1(C)CC(=O)C2=C(C1)N(c1ccc(F)cc1)C(=O)C2(O)C(F)(F)F (centres undefined),4.0,i,1.5,-5.3,-3.6,1.15
O=C(NC1CCCCC1)C(c1ccc(F)cc1)N(CCc1ccccc1)C(=O)CN1C(=O)c2ccccc2S1(=O)=O (centres undefined),-3.4,i,0.1,31.2*,-3.6,/
Cc1cccc(Nc2nc(N)nc(CC(=O)CSc3ccc(Cl)cc3)n2)c1,-16.1,i,0.6,-22.8,-8.3,-0.57
Cc1ccc(Cn2c(SCC(C)C)nc3c2c(=O)[nH]c(=O)n3C)cc1,-1.4,i,-1.3,-0.4,-0.3,?
Cn1nc(-c2ccccc2)c2ncc(C(F)(F)F)cc21,1.4,i,-0.8,-2.5,-2.8,0.08
COc1ccc(C2C=C(c3ccc(Cl)cc3)Nc3nc(NC(C)=O)nn32)cc1 (centres undefined),9.2,i,-1.0,-9.0,-1.0,0.91
Cc1ccc(C(=O)CC2(O)C(=O)N(C)c3ccccc32)s1 (centres undefined),3.9,i,-0.1,-11.0,14.3*,/
O=C(CCN1CCN(c2ccccc2)CC1)Nc1ccc(Cl)cc1,-6.3,i,0.1,-10.1,-4.9,0.35
Cc1cc(C)c(C)c(S(=O)(=O)NCC(=O)N2CCCC2)c1C,9.5,i,-0.6,-3.0,-6.5,0.26
